Active and inactive are the calls of the source.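 How the source made its calls: active means average half-effect concentration of 10 µM or less in every one of the four cell panels; inactive means the rest.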
Tested on: H9c2
Experiment: protection of cardiomyocytes from stress damage, SAR follow-up, cell-based, panel, H9c2 and HL-1, H2O2, 2-deoxyglucose, ATP luminescence (AID 651642)
Settings: H9c2/HL-1 cardiomyocyte H2O2 oxidative damage, mean of runs, with H2O2

Row | SMILES | outcome
1 | CCOC(=O)c1ccccc1NC(=O)c1cc(-c2cc(OC)c(OC)c(OC)c2)nc2ccccc12 | inactive
2 | COc1cc(-c2cc(C(=O)Nc3cccc(C(N)=O)c3)c3ccccc3n2)cc(OC)c1OC | active
3 | COc1cc(-c2cc(C(=O)NCC(=O)Nc3cccc(C(C)=O)c3)c3cc(F)ccc3n2)cc(OC)c1OC | active
4 | COc1ccc2c(c1OC)C(=O)N1c3ccccc3C(=O)N(Cc3cccc(Br)c3)C21 (configuration not stated) | inactive
5 | COc1cc(-c2cc(C(=O)Nc3cccc(C(C)=O)c3)c3cccc(Cl)c3n2)cc(OC)c1OC | inactive
6 | COC(=O)CNC(=O)c1cc(-c2cc(OC)c(OC)c(OC)c2)nc2ccccc12 | inactive
7 | COc1cc(-c2cc(C(=O)Nc3cccc(C#N)c3)c3ccccc3n2)cc(OC)c1OC | inactive
8 | COc1cc(-c2cc(C(=O)Nc3cccc(C(=O)Nc4ccccc4)c3)c3ccccc3n2)cc(OC)c1OC | active
9 | CCOC(=O)c1cccc(NC(=O)c2cc(-c3cc(OC)c(OC)c(OC)c3)nc3ccc(C)cc23)c1 | active
10 | COc1ccc2c(c1OC)C(=O)N1c3ccccc3C(=O)N(Cc3ccccn3)C21 (configuration not stated) | inactive
11 | COc1ccc2c(c1OC)C(=O)N1c3ccccc3C(=O)N(Cc3ccc(C)cc3C)C21 (configuration not stated) | inactive
12 | COc1cc(-c2cc(C(=O)NCC(=O)Nc3cccc(C(C)=O)c3)c3ccccc3n2)cc(OC)c1OC | active
13 | COc1cc(-c2cc(C(=O)NCC(=O)Nc3ccc(C(C)=O)cc3)c3ccccc3n2)cc(OC)c1OC | inactive
14 | COc1ccc2c(c1OC)C(=O)N1c3ccccc3C(=O)N(Cc3ccccc3F)C21 (configuration not stated) | inactive
15 | CCOC(=O)c1cccc(NC(=O)CNC(=O)c2cc(-c3cc(OC)c(OC)c(OC)c3)nc3ccc(C)cc23)c1 | active
16 | CCOC(=O)c1cccc(NC(=O)c2cc(-c3cc(OC)c(OC)c(OC)c3)nc3ccccc23)c1 | inactive

Row | SMILES | outcome
17 | CCOC(=O)c1cccc(NC(=O)CNC(=O)c2cc(-c3cc(OC)c(OC)c(OC)c3)nc3ccccc23)c1 | inactive
18 | COc1ccc2nc(-c3cc(OC)c(OC)c(OC)c3)cc(C(=O)NCC(=O)Nc3ccc(C(C)=O)cc3)c2c1 | active
19 | COc1cc(-c2cc(C(=O)NCC(=O)Nc3ccc(C(C)=O)cc3)c3cc(F)ccc3n2)cc(OC)c1OC | inactive
20 | COc1ccccc1CN1C(=O)c2ccccc2N2C(=O)c3c(ccc(OC)c3OC)C12 (configuration not stated) | inactive
21 | COc1ccc2c(c1OC)C(=O)N1c3ccccc3C(=O)N(Cc3ccc(F)cc3)C21 (configuration not stated) | inactive
22 | CCNC(=O)c1cccc(NC(=O)c2cc(-c3cc(OC)c(OC)c(OC)c3)nc3ccccc23)c1 | active
23 | CCOC(=O)c1cccc(NC(=O)c2cc(-c3cc(OC)c(OC)c(OC)c3)nc3ccc(Cl)cc23)c1 | inactive
24 | CCOC(=O)c1cccc(NC(=O)c2cc(-c3cc(OC)c(OC)c(OC)c3)nc3ccc(F)cc23)c1 | inactive
25 | COc1cc(-c2cc(C(=O)Nc3cccc(C(C)=O)c3)c3ccccc3n2)cc(OC)c1OC | inactive
26 | COc1cc(-c2cc(C(=O)Nc3cccc(C(C)=O)c3)c3cc(Br)ccc3n2)cc(OC)c1OC | inactive
27 | COc1ccc2c(c1OC)C(=O)N1c3ccccc3C(=O)N(Cc3ccncc3)C21 (configuration not stated) | inactive
28 | CCOC(=O)c1cccc(NC(=O)c2cc(-c3cc(OC)c(OC)c(OC)c3)nc3ccc(Br)cc23)c1 | inactive
29 | CCOC(=O)c1cccc(NC(=O)c2cc(-c3cc(OC)c(OC)c(OC)c3)nc3cc(Cl)ccc23)c1 | inactive
30 | COc1cc(-c2cc(C(=O)Nc3cccc(C(C)=O)c3)c3cc(F)ccc3n2)cc(OC)c1OC | active
31 | CCOC(=O)c1cccc(NC(=O)CNC(=O)c2cc(-c3cc(OC)c(OC)c(OC)c3)nc3ccc(OC)cc23)c1 | active
32 | CCOC(=O)c1cccc(NC(=O)c2cc(-c3cc(OC)c(OC)c(OC)c3)nc3ccc(OC)cc23)c1 | active
